Experimental data reported in PubChem BioAssay (NCATS).
Results filed as inconclusive are left out. Entries that show only a call come without a potency. Calls of active or inactive are those of the source. Calls come from the whole dose curve; as a rule, active = well fitted inhibition curve with a large enough effect; inconclusive = small, poorly fitted or top-dose-only effect; inactive = flat fitted curve, though single readings scatter.

Assay: P-glycoprotein substrates identified in KB-8-5-11 adenocarcinoma cell line, qHTS therapeutic library screen (AID 1346987); note: nearly all actives have a fitted effect of over 65% in size
Settings: KB-8-5-11 (P-gp overexpressing) viability, CellTiter-Glo, 72 h; series mostly up to 44.5 µM
Summary of the method: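 Human cervical adenocarcinoma KB-8-5-11 cells, selected in colchicine to over-express P-gp and assayed without it, were exposed for 72 h to titrated compounds. An ATP-based luminescent viability signal gave AC50.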
Potency is the fitted concentration of half-maximal effect.

| Structure (SMILES) | Potency |
| --- | --- |
| O=S(=O)(N[C@H]1CCCC[C@@H]1N1CCOCC1)c1ccc(Cl)cc1 | inactive |
| O=C(CN1C2=NCCN2c2ccccc21)c1ccc(-c2ccccc2)cc1 | 16.4 µM (active) |
| CN(C)N(C)C(=O)[C@@]1(Cc2ccccc2)CCCN(C(=O)[C@@H](Cc2c[nH]c3ccccc23)NC(=O)C(C)(C)N)C1 | inactive |
| COc1ccc(-c2ccccc2)cc1NS(=O)(=O)c1cc(Cl)cc(Cl)c1O | inactive |
| O=C(Nc1cnc(Cl)nc1)c1ccc(F)c(F)c1 | inactive |
| Cc1nnc(C[C@@H]2C=C(c3ccc(Cl)cc3)c3ccccc3-n3c(C)nnc32)o1 | 2.59 µM (active) |
| CCC/C=C/C=C/C1CC(O)C2(O)C(=O)OCC12 (stereo not given) | inactive |
| O=C(c1ccc(OC(F)F)c(C#Cc2ccccn2)c1)N1Cc2cccnc2C1 | inactive |
| CC1(C)Oc2ncnc(N)c2N=C1c1ccc(C23CCC(CC(=O)O)(CC2)CC3)cc1 | inactive |
| Cc1noc(-c2ccc(-c3ccc(CC(=O)O)cc3)cc2)c1NC(=O)O[C@H](C)c1ccccc1Cl | inactive |
| COc1cc(N2CCOCC2)ccc1NC(=O)c1csc(-c2cccnc2)n1 | 11.6 µM (active) |
| CC1(NC(=O)c2ccc(C#Cc3cccc(F)c3)cn2)COC1 | inactive |
| COc1ccc(CCO[C@@H]2O[C@H](CO[C@H]3OC[C@](O)(CO)[C@H]3O)[C@@H](OC(=O)/C=C/c3ccc(O)c(O)c3)[C@H](O[C@@H]3O[C@@H](C)[C@H](O)[C@@H](O)[C@H]3O)[C@H]2O)cc1OC | inactive |
| O=C(NCC1(N2CCN(c3ccccc3)CC2)CCOCC1)c1cccnc1Sc1ccccc1 | inactive |
| Cc1cc(-c2cnc(N)c3c(-c4ccc5scnc5c4)csc23)n(C)n1 | 8.2 µM (active) |
| Cc1ccccc1C(C(=O)NC1CCCCC1)N(C(=O)Cn1cnc2ccccc21)c1cccc(F)c1 (stereo not given) | 23.1 µM (active) |
| C=C[C@@]1(C)C=C2C(=O)C(O)=C3[C@](C)(C(=O)O)CC[C@@H]4C[C@]34[C@]2(O)C(=O)C1 | 10.1 µM (active) |
| CC1(C)SCCN(S(=O)(=O)c2ccc(Oc3ccncc3)cc2)[C@H]1C(=O)NO | inactive |
| CC1=CC2/C=C(\C)CCC(O)C(=O)C(O)CC(=O)C23C(=O)NC(CC(C)C)C3C1C (stereo not given) | inactive |
| CC(C)=CCC/C(C)=C/COCC1OC(n2ccc(=O)[nH]c2=O)C(O)C1O (stereo not given) | inactive |
| C[C@H]1CC[C@@]2(OC1)O[C@H]1CC3C4CC[C@H]5C[C@@H](O)CC[C@]5(C)C4=CC(=O)[C@]3(C)[C@H]1[C@@H]2C (stereo not given in full) | inactive |
| C=C1C(=O)OC2C3=C(C)C(=O)CC3C(C)CC(O)C12 (stereo not given) | inactive |
| CCn1c(=O)c(-c2ccc(-c3cncs3)cc2Cl)cc2cnc(Nc3ccc(N4CCN(C)CC4)cc3)nc21 | 18.4 µM (active) |
| CNCCCC1(c2ccccc2)OC(C)(C)c2ccccc21 (stereo not given) | inactive |
| Oc1cccc(C2NC(=S)Nc3cccc(F)c32)c1 (stereo not given) | 23.1 µM (active) |
